We go through nine compounds from PubChem BioAssay AID1570 (National Center for Advancing Translational Sciences (NCATS), 2009).

Each structure is given as a SMILES string. Records with an inconclusive call do not appear. Entries that show only a call come without a potency. Active and inactive are the calls of the source. The call rests on the fitted dose curve; in most records, active means well fitted inhibition curve with a large enough effect; inconclusive means small, poorly fitted or top-dose-only effect, or effect the other way; inactive means flat fitted curve, though single readings scatter.

The target in the experiment is Thyroid hormone receptor beta (Homo sapiens) (UniProt P10828). Nature of the experiment: Concentration Response Confirmation Assay for Inhibitors of the Interaction of Thyroid Hormone Receptor and Steroid Receptor Coregulator 2, Fluorescein Fluoroprobe. The conditions noted are these: TRbeta LBD / fluorescein-SRC2 peptide, fluorescence polarization, 5 h; series mostly up to 92.2 µM. The gist of the method: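 Concentration-response qHTS: compound was added to 0.6 uM TRbeta LBD and 20 nM fluorescein-labeled SRC2 20-mer, with 1 uM T3 present, and incubated 5 h at ambient temperature. A fall in polarization (480/535 nm) marks inhibition, normalized to unbound and bound controls.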
Sequence of Thyroid hormone receptor beta (Homo sapiens) (P10828 whole entry, looked up, the tested form may be a part): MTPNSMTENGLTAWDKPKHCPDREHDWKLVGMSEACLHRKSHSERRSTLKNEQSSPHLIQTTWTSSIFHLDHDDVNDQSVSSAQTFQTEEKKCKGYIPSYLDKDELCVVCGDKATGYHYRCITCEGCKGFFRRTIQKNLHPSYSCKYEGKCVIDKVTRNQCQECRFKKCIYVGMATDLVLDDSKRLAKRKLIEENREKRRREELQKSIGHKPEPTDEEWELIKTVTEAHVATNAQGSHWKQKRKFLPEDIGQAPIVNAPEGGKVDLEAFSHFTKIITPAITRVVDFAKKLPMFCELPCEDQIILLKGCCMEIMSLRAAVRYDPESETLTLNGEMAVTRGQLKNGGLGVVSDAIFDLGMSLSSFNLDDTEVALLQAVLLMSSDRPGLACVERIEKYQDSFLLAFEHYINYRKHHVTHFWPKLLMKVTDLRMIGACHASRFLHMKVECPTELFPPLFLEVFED
In general terms: Fluorescence polarisation rises when a labelled molecule tumbles more slowly, as on binding a larger partner.
As for `COc1ccccc1Nc1cc2ccccc2c(=O)[nH]1`, the Potency was 35.5 µM (active). As for `C=CCSc1nnc2n(-c3ccccc3OC)c(=O)c3c4c(sc3n12)CCC4`, the Potency entry was “inactive”. Take `O=C(Nc1nc2ccc(Cl)cc2s1)c1ccc(N2CCCCC2)c([N+](=O)[O-])c1`: the Potency result is “inactive”. For `CCCCOc1ccc(C(=O)CCN2CCCCC2)cc1`, the Potency is 2.51 µM (active).

`Cc1ccc(OC(=S)Nc2ccc(O)cc2)cc1`: the Potency result is “inactive”. Next, `C=CC(=O)OCCOc1ccccc1`: 50.1 µM (active). Regarding `CCOc1ccc(C2=Cc3cc(OC)c(OC)cc3C(=C(Cl)Cl)O2)cc1`, the Potency result is “inactive”. Consider `CCN(C(=O)C1CCCN(c2ncnc3onc(-c4ccc(F)cc4)c23)C1)c1ccccc1` (centres undefined), for which the Potency entry was “inactive”. Turning to `O=C(O)/C=C/C(=O)Nc1ccc(SC(F)(F)C(F)(F)C(F)(F)F)cc1`, the Potency is 4.47 µM (active).
